Cell viability data for 30 compounds are collected here from the supplement of paper PMC8866396.

One assay concerns IL-6-GFP PC-9GR. The experiment in a line: cell viability (CCK-8 OD) relative to DMSO control (fraction of control); higher = more viable cells. The note with it: compound concentration: 10 uM; treatment time: 48 h. A digest of the protocol:
(§1)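 In 96-well plates, 3000 cells/well of PC-9 or PC-9GR lung cancer cells with lentiviral IL-6-GFP overexpression received each compound of a purchased 510-compound library at a final 10 μM for 48 h. Viability, measured by CCK-8 absorbance, is each well's optical density relative to the vehicle control well. Data come from two independent replicates.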

The test system of another assay is IL-6-GFP PC-9. The description is as above. The note with it: compound concentration: 10 uM; treatment time: 48 h. The method, boiled down:
as §1

Each structure is given as a SMILES string. ± gives the standard deviation of the averaged measurements.

For `CC1(C)CCC(C)(C)c2cc(NC(=O)c3ccc(C(=O)O)cc3)ccc21` [Tamibarotene], the values for the cell viability in the assay with IL-6-GFP PC-9GR and with IL-6-GFP PC-9 were 1.55 ± 0.76 and 1.28 ± 0.11, respectively.
Taken in the same sequence, the figures for `OCc1ccccc1OC1OC(CO)C(O)C(O)C1O` (stereo not given) [Salicin] were 1.49 ± 0.23 and 1.2 ± 0.097.
The matching figures for `COc1cc(C2Oc3ccc(C4Oc5cc(O)cc(O)c5C(=O)C4O)cc3OC2CO)ccc1O` (stereo not given) [Silymarin]: 1.53 ± 0.29 and 1.21 ± 0.17.
Taken in the same sequence, the figures for `CC(C)OC(=O)CCC/C=C\CC1C(O)CC(O)C1CCC(O)CCc1ccccc1` (stereo not given) [Latanoprost] were 0.776 ± 0.15 and 1 ± 0.26.
For `Cc1nc(Nc2ncc(C(=O)Nc3c(C)cccc3Cl)s2)cc(N2CCN(CCO)CC2)n1.O` [Dasatinib Monohydrate], the cell viability in the assay with IL-6-GFP PC-9GR was found to be 0.687 ± 0.054; in the assay with IL-6-GFP PC-9, 0.488 ± 0.059.
In the case of `Cc1ccc(NC(=O)c2ccc(CN3CCN(C)CC3)cc2)cc1Nc1nc(-c2cccnc2)cs1` [Masitinib (AB1010)], the cell viability in the assay with IL-6-GFP PC-9GR turned out to be 0.268 ± 0.05; in the assay on IL-6-GFP PC-9, 0.366 ± 0.26.
`COc1ccc2cc1Oc1ccc(cc1)CC1c3cc(c(OC)cc3CCN1C)Oc1c(O)c(OC)cc3c1C(C2)N(C)CC3` (single isomer, unassigned; (+)) [(+)-Fangchinoline]: the values for the cell viability in the assay with IL-6-GFP PC-9GR and with IL-6-GFP PC-9 were 0.731 ± 0.36 and 0.678 ± 0.23, respectively.
Taken in the same sequence, the figures for `CC(=O)C1CCC2C3CC(C)C4=CC(=O)CCC4(C)C3C(O)CC12C` (stereo not given) [Medrysone] were 0.958 ± 0.024 and 1.15 ± 0.051.
The matching figures for `CCOC(=O)N1CCC(=C2c3ccc(Cl)cc3CCc3cccnc32)CC1` [Loratadine]: 1.12 ± 0.032 and 0.934 ± 0.18.
Consider `COc1c2occc2c(OC)c2c(=O)cc(C)oc12` [Khellin], for which the cell viability in the assay on IL-6-GFP PC-9GR amounted to 0.831 ± 0.16; in the assay with IL-6-GFP PC-9, 0.888 ± 0.17.
Turning to `CCC(=O)OC1(C(=O)CCl)C(C)CC2C3CC(F)C4=CC(=O)C=CC4(C)C3(F)C(O)CC21C` (stereo not given) [Halobetasol Propionate], the values for the cell viability with IL-6-GFP PC-9GR and with IL-6-GFP PC-9 were 0.859 ± 0.011 and 1.05 ± 0.29, respectively.
Taken in the same sequence, the figures for `CCCC1CC(C(=O)NC(C(C)O)C2OC(SC)C(O)C(O)C2O)N(C)C1.Cl` (stereo not given) [Lincomycin HCl] were 1.13 ± 0.27 and 0.958 ± 0.048.
Taken in the same sequence, the figures for `NC(=O)Cc1cccc(C(=O)c2ccccc2)c1N` [Nepafenac] were 1.07 ± 0.029 and 0.958 ± 0.1.
The matching figures for `Nc1nc(F)nc2c1ncn2C1OC(COP(=O)(O)O)C(O)C1O` (stereo not given) [Fludarabine Phosphate]: 0.174 ± 0.083 and 0.206 ± 0.052.
As to `CC(C(=O)O)c1ccc2c(c1)[nH]c1ccc(Cl)cc12` (stereo not given) [Carprofen], the cell viability is 1.16 ± 0.41 in the assay with IL-6-GFP PC-9GR and 0.265 ± 0.35 with IL-6-GFP PC-9.
As for `CC(O)CO.CCOc1ccc(Cc2cc(C3OC(CO)C(O)C(O)C3O)ccc2Cl)cc1.O` (stereo not given) [Dapagliflozin propanediol monohydrate], the cell viability was 1.07 ± 0.13 in the assay on IL-6-GFP PC-9GR and 1.14 ± 0.11 with IL-6-GFP PC-9.
Taken in the same sequence, the figures for `CC(C)Cc1ccc(C(C)C(=O)O)cc1` (stereo not given) [Ibuprofen] were 1.32 ± 0.12 and 1.06 ± 0.19.
Take `COc1nc(N)nc2c1ncn2C1OC(CO)C(O)C1O` (stereo not given) [Nelarabine]: the cell viability turned out to be 1.12 ± 0.017 in the assay on IL-6-GFP PC-9GR and 0.758 ± 0.029 in the assay on IL-6-GFP PC-9.
Taken in the same sequence, the figures for `O=C(O)c1ccccc1O.[NaH]` [Sodium salicylate] were 1.02 ± 0.2 and 1.03 ± 0.12.
`Nc1ccc(F)cc1NC(=O)c1ccc(CNC(=O)/C=C/c2cccnc2)cc1` [Tucidinostat (Chidamide)]: the cell viability in the assay on IL-6-GFP PC-9GR is 0.836 ± 0.38; in the assay with IL-6-GFP PC-9 it was 0.606 ± 0.23.
The matching figures for `N#CC1CC2CC2N1C(=O)C(N)C12CC3CC(CC(O)(C3)C1)C2.O` (stereo not given) [Saxagliptin hydrate]: 0.79 ± 0.18 and 1.14 ± 0.091.
The matching figures for `CN1CCC(=C2c3ccccc3CCc3cccnc32)CC1.O=C(O)/C=C\C(=O)O.O=C(O)/C=C\C(=O)O` [Azatadine dimaleate]: 0.981 ± 0.12 and 0.513 ± 0.013.
Taken in the same sequence, the figures for `NC1CN(c2c(F)cc3c(=O)c(C(=O)O)cn(C4CC4F)c3c2Cl)CC12CC2.NC1CN(c2c(F)cc3c(=O)c(C(=O)O)cn(C4CC4F)c3c2Cl)CC12CC2.O.O.O` (stereo not given) [Sitafloxacin Hydrate] were 1.11 ± 0.072 and 1.01 ± 0.042.
As for `CCC1(O)C(=O)OCc2c1cc1n(c2=O)Cc2cc3cc(O)ccc3nc2-1` [(S)-10-Hydroxycamptothecin], the cell viability with IL-6-GFP PC-9GR was 0.466 ± 0.076; with IL-6-GFP PC-9 it was 0.433 ± 0.032.
Taken in the same sequence, the figures for `COc1cccc2c1C(=O)c1c(O)c3c(c(O)c1C2=O)CC(O)(C(C)=O)CC3OC1CC(N)C(O)C(C)O1.Cl` (stereo not given) [Daunorubicin HCl] were 0.0902 ± 0.071 and 0.0966 ± 0.039.
Taken in the same sequence, the figures for `CC(=O)OC(C)OC(=O)C(C)c1ccc(-c2ccccc2)c(F)c1` (stereo not given) [Flurbiprofen Axetil] were 1.17 ± 0.29 and 1.16 ± 0.038.
The matching figures for `Nc1ccc(C(=O)[O-])c(O)c1.[Na+]` [Sodium 4-Aminosalicylate]: 1.02 ± 0.3 and 0.895 ± 0.055.
In the case of `NC(CO)(CO)CO.O=C(c1ccccc1)c1ccc2n1CCC2C(=O)O` (stereo not given) [Ketorolac tromethamine salt], the cell viability in the assay with IL-6-GFP PC-9GR was found to be 0.948 ± 0.075; in the assay with IL-6-GFP PC-9, 1.05 ± 0.19.
Taken in the same sequence, the figures for `Cn1c(=O)cc(N2CCCC(N)C2)n(Cc2ccccc2C#N)c1=O` (stereo not given) [Alogliptin(SYK-322)benzoate] were 0.986 ± 0.057 and 1.05 ± 0.088.
Taken in the same sequence, the figures for `CC(CN1c2ccccc2Sc2ccccc21)N(C)C.Cl` (stereo not given) [Promethazine HCl] were 0.929 ± 0.013 and 1.05 ± 0.051.
